From the supplement of paper PMC3334620
The full ranking holds about 33,000 sequences; the median of “E-score (-0.5 to 0.5)” is about -0.016, and the highest 2% start at about 0.3. Many of the other results were omitted from the sample, so the highest values are more common in it than they were.

molecular target: T1, Yer184c (UniProt P39961); experiment: PBM E-score (8-mer binding enrichment) (E-score (-0.5 to 0.5)); higher = stronger / more preferred TF binding; conditions: protein concentration: 100 nM; construct: GST-full length
T1 sequence: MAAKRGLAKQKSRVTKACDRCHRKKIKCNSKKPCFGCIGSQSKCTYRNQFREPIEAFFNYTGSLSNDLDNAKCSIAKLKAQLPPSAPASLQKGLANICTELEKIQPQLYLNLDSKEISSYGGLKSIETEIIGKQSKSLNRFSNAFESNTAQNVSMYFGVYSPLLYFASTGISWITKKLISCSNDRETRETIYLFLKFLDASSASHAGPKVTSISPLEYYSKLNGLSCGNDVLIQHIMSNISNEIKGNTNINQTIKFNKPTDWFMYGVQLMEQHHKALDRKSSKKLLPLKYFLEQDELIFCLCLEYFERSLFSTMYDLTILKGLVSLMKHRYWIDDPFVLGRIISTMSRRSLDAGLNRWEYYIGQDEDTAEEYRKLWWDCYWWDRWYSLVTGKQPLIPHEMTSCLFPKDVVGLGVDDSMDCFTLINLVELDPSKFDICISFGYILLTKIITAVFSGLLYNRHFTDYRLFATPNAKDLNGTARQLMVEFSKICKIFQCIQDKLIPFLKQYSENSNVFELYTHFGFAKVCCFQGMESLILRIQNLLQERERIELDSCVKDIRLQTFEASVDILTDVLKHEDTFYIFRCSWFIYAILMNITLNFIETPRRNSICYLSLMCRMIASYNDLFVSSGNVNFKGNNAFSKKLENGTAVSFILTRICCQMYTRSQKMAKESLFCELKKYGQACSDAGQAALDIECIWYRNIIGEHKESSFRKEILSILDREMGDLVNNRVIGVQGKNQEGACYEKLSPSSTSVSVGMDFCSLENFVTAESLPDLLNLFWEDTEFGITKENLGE
In short: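 E-scores (a modified Wilcoxon-Mann-Whitney statistic) were assigned by the Universal PBM Analysis Suite to every ungapped eight-base word pooled with its reverse complement. The input came from universal all-10-mer Agilent arrays made double-stranded by primer extension and probed with GST-tagged yeast transcription factors at about 100-200 nM. Fluorescent anti-GST detected bound protein, and masliner normalised the scans.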

Row | Sequence | PBM E-score
1 | CCTCGCCC | -0.125
2 | GCATCGGC | 0.176
3 | AAGGTGTA | -0.105
4 | GTATCCCA | -0.0951
5 | AATGCAAT | -0.256
6 | AGCGTTGG | -0.251
7 | ATCCGTAC | 0.195
8 | CTTCGGAC | 0.325
9 | AATTAATT | 0.0189
10 | GGGGTACA | -0.111
11 | AAATATAG | 0.189
12 | AGGCATTA | -0.187
13 | AGGCTCAA | -0.157
14 | AAATGATC | -0.0261
15 | ATAGAATC | 0.128
16 | CCTTAAGG | -0.0623
17 | GATGTTCC | 0.239
18 | CCGGCTAG | 0.277
19 | CCGAAGAA | 0.345
20 | AATTACCT | 0.0235
21 | AAGCGCTA | 0.0496
22 | GGTACTAA | -0.00623
23 | GATCTTTA | 0.106
24 | CCGGAGTA | 0.381

Row | Sequence | PBM E-score
25 | CGCTAATC | -0.0149
26 | CCGGCCGC | 0.304
27 | GCCGCCGA | 0.264
28 | TACCGGGA | 0.207
29 | ATTGTTGA | 0.141
30 | CAAGCGCA | 0.0414
31 | ACAAGCTG | 0.0583
32 | CCGAAATA | 0.34
33 | TGGAACAA | 0.195
34 | CCCCGAGC | -0.0347
35 | ATCACAAT | 0.0634
36 | ACGGCTTA | 0.193
37 | CTTCCCGA | 0.148
38 | ACCTAATG | -0.284
39 | GCGCGGGA | 0.0199
40 | AAAACTGC | 0.0178
41 | AACGCCGA | 0.415
42 | CAGCCGAA | 0.229
43 | ACCGGACG | 0.305
44 | GAAATTAA | 0.337
45 | GATTCGGC | 0.364
46 | ATGTTCCC | -0.107
47 | ACCGCCGG | 0.291
48 | GCAACGGA | 0.294

Row | Sequence | PBM E-score
49 | ATCCGGCC | 0.358
50 | TGTATAAA | 0.0524
51 | GTTCCGGA | 0.438
52 | GTAAGGCA | -0.206
53 | AATCTAAT | 0.0331
54 | ATTTCGGA | 0.348
55 | CGATGCTA | 0.084
56 | ATCCCGGA | 0.274
57 | GGCGCCGA | 0.337
58 | CGCCGGTC | 0.228
59 | ATGAGTAA | 0.0956
60 | AGTCGGAA | 0.245
61 | AGAGAGAT | 0.0462
62 | TCAACACA | 0.179
63 | AGAAATTA | 0.354
64 | GAAGTAAC | 0.0995
65 | ACAGCTAA | -0.0181
66 | CGGGGGGA | -0.373
67 | AAGAAATT | 0.346
68 | ATTTCTCA | 0.099
69 | ACAGTAAG | -0.0845
70 | GCATCGGA | 0.307
71 | GGGACAAC | -0.0988
72 | CTATCCGA | 0.119

Row | Sequence | PBM E-score
73 | AGTGAGAA | 0.118
74 | AGATCTAA | 0.0189
75 | GTCCGGCA | 0.285
76 | CATCCGTC | -0.0104
77 | GGGTTAAA | -0.0167
78 | GGGACCGA | 0.158
79 | CTTCGGGC | -0.0555
80 | ACCCGGCA | 0.187
81 | ACGTGCCG | 0.233
82 | CCGGGCCC | 0.262
83 | ACGCCGGA | 0.227
84 | ATCGGCAT | 0.267
85 | AATCGGCT | 0.349
86 | GAGAGGAC | -0.128
87 | ATAGAACA | -0.0179
88 | ACGCCGAA | 0.343
89 | CGGGAAGC | 0.138
90 | CCGCGCGC | 0.154
91 | GACGGAAA | 0.213
92 | ACTCTGGC | -0.105
93 | ACGCCGCC | -0.0562
94 | CAGGTATA | -0.163
